From the supplement of paper PMC10849652
About 7,900 targets were measured; listed, in parts, are those with a hit and a random draw of the rest. About 0.6% of all pairs of compound and target were hits.

What was measured:
Experiment in all cases: log2 fold change, soluble protein after heating vs DMSO (PISA); higher = thermal stabilisation; K562 cells, 10 uM, 30 min; active = over 0.2 and 3.5 SD of the protein, either way, in both replicates (recomputed)
[1] = compound: CC[C@@H]1C(=O)N(C)c2cnc(Nc3ccc(C(=O)NC4CCN(C)CC4)cc3OC)nc2N1C1CCCC1
Method in brief: (§1)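 Thermal stability values are relative to control samples and come from duplicates. They are expressed as log2 fold changes. For measurement, K562 cells (2×10^6 cells/mL) received 10 μM compound for 30 min, and aliquots were heated for 3 min over 48°C-58°C, pooled, and extracted at 4°C in PBS with 0.5% NP-40. Soluble protein, the supernatant after 21,000xg for 90 min, was quantified by TMTpro 16plex LC-MS/MS with equalised channel sums.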

volasertib = compound: CC[C@@H]1C(=O)N(C)c2cnc(Nc3ccc(C(=O)N[C@H]4CC[C@H](N5CCN(CC6CC6)CC5)CC4)cc3OC)nc2N1C(C)C [volasertib]
Method in brief: as §1

[2] = compound: CC[C@H](C)N1C=C(C2=C(C=C(C=C21)C3=CN=C(C=C3)N4CCNCC4)C(=O)NCC5=C(C=C(NC5=O)C)C)C
Method in brief: as §1

epoxomicin = compound: CC[C@H](C)[C@@H](C(=O)N[C@@H]([C@@H](C)O)C(=O)N[C@@H](CC(C)C)C(=O)[C@]1(CO1)C)NC(=O)[C@H]([C@@H](C)CC)N(C)C(=O)C [epoxomicin]
Method in brief: as §1

[3] = compound: CCn1c(C(=O)N(C2CC2)C2CC2)cc2c3c(ncn3C)c(Nc3cc(C)n(C)n3)nc21
Method in brief: as §1

[4] = compound: CCn1cc(-c2ccnc3[nH]c(-c4cccc(CN(C)C)c4)cc23)c(-c2ccc(NC(=O)N(C)C)cc2)n1
Method in brief: as §1

[5] = compound: CN(C)CC(=O)Nc1ccc2[nH]c(=O)c3ccccc3c2c1
Method in brief: as §1

rosiglitazone = compound: CN(CCOC1=CC=C(C=C1)C[C@H]2C(=O)NC(=O)S2)C3=CC=CC=N3 (racemic) [rosiglitazone]
Method in brief: as §1

[6] = compound: CN1C2=C(C3=C1C(=O)N(N=C3)CC4=CC(=CC=C4)N)SC(=C2)S(=O)C
Method in brief: as §1

[7] = compound: CN1CCC(CNc2ccc3ncc(-c4cccc(OC(F)(F)F)c4)n3n2)CC1
Method in brief: as §1

saracatinib = compound: CN1CCN(CCOc2cc(OC3CCOCC3)c3c(Nc4c(Cl)ccc5c4OCO5)ncnc3c2)CC1 [saracatinib]
Method in brief: as §1

sotrastaurin = compound: CN1CCN(c2nc(C3=C(c4c[nH]c5ccccc45)C(=O)NC3=O)c3ccccc3n2)CC1 [sotrastaurin]
Method in brief: as §1

alvocidib = compound: CN1CC[C@H](c2c(O)cc(O)c3c(=O)cc(-c4ccccc4Cl)oc23)[C@H](O)C1 [alvocidib]
Method in brief: as §1

Tubastatin A = compound: CN1CCc2c(c3ccccc3n2Cc2ccc(C(=O)NO)cc2)C1 [Tubastatin A]
Method in brief: as §1

[8] = compound: CNC(=O)C1=CC=CC=C1NC2=NC(=NC=C2Cl)NC3=C(C=C(C=C3)N4CCOCC4)OC
Method in brief: as §1

defactinib = compound: CNC(=O)c1ccc(Nc2ncc(C(F)(F)F)c(NCc3nccnc3N(C)S(C)(=O)=O)n2)cc1 [defactinib]
Method in brief: as §1

rucaparib = compound: CNCc1ccc(-c2[nH]c3cc(F)cc4c3c2CCNC4=O)cc1 [rucaparib]
Method in brief: as §1

[9] = compound: CNc1nc(-c2ccc3c(N)n[nH]c3c2)cc(N2C[C@@H](C(=O)NC3CCCCC3)CC[C@H]2C)n1
Method in brief: as §1

encorafenib = compound: COC(=O)N[C@@H](C)CNc1nccc(-c2cn(C(C)C)nc2-c2cc(Cl)cc(NS(C)(=O)=O)c2F)n1 [encorafenib]
Method in brief: as §1

[10] = compound: COC(=O)[C@H](CCSC)NC(=O)C1=C(C=C(C=C1)NC[C@H](CS)N)C2=CC=CC=C2
Method in brief: as §1

Measured: log2 fold change

AP2M1 (UniProt Q96CW1)
Sequence of UniProt Q96CW1 (Q96CW1 whole entry, looked up): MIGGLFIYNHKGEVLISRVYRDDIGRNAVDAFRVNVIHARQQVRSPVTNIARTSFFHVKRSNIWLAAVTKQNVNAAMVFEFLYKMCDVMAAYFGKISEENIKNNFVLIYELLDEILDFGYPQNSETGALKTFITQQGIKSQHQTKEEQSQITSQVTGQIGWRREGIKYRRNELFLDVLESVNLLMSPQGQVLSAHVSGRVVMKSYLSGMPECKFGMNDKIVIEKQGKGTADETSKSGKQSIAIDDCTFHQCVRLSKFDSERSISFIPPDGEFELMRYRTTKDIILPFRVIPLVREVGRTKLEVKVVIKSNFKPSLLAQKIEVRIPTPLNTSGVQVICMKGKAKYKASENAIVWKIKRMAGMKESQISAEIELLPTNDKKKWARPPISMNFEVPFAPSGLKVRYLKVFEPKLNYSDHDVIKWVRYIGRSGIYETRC
inactive: [1] 0.072 | volasertib -0.041 | [2] 0 | epoxomicin 0.002 | [3] 0.013 | [4] -0.006 | [5] -0.046 | rosiglitazone -0.018 | [6] 0.023 | [7] 0.006 | saracatinib 0.032 | sotrastaurin 0.008 | alvocidib 0.017 | Tubastatin A 0.002 | [8] 0.005 | defactinib 0.016 | rucaparib 0.026 | [9] 0.001 | encorafenib 0.008 | [10] -0.014

AARS2 (UniProt Q5JTZ9)
inactive: [1] 0.001 | volasertib -0.199 | [2] 0.023 | epoxomicin 0.023 | [3] -0.015 | [4] -0.05 | [5] 0.031 | rosiglitazone 0.054 | [6] -0.062 | saracatinib 0 | sotrastaurin -0.05 | alvocidib -0.1 | Tubastatin A -0.096 | [8] -0.019 | defactinib -0.027 | rucaparib 0.008 | [9] 0.004 | encorafenib 0 | [10] -0.017
active: [7] -0.312

ADD1 isoform 3 (UniProt P35611)
inactive: [1] 0.077 | volasertib 0.015 | [2] -0.015 | epoxomicin -0.012 | [3] -0.007 | [4] 0.011 | [5] -0.039 | rosiglitazone -0.004 | [6] -0.055 | [7] 0.053 | saracatinib 0.095 | sotrastaurin -0.031 | alvocidib -0.088 | Tubastatin A -0.002 | [8] 0.008 | defactinib -0.039 | rucaparib -0.018 | [9] 0 | encorafenib -0.024 | [10] 0.031

ARF4 (UniProt P18085)
Sequence of UniProt P18085 (P18085 whole entry, looked up): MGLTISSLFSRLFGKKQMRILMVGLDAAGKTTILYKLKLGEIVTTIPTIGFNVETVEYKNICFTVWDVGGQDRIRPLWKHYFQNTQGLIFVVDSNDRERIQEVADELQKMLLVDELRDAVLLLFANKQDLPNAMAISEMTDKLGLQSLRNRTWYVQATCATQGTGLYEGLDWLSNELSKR
inactive: [1] 0.064 | volasertib 0.094 | [2] 0.009 | epoxomicin 0.112 | [3] -0.008 | [4] 0.014 | [5] 0.041 | rosiglitazone -0.033 | [6] -0.076 | [7] 0.097 | saracatinib 0.052 | sotrastaurin 0.028 | alvocidib -0.005 | Tubastatin A 0.011 | [8] 0.028 | defactinib -0.005 | rucaparib -0.051 | [9] -0.004 | encorafenib 0 | [10] -0.032

ACACB (UniProt O00763)
Sequence of UniProt O00763 (O00763 whole entry, looked up): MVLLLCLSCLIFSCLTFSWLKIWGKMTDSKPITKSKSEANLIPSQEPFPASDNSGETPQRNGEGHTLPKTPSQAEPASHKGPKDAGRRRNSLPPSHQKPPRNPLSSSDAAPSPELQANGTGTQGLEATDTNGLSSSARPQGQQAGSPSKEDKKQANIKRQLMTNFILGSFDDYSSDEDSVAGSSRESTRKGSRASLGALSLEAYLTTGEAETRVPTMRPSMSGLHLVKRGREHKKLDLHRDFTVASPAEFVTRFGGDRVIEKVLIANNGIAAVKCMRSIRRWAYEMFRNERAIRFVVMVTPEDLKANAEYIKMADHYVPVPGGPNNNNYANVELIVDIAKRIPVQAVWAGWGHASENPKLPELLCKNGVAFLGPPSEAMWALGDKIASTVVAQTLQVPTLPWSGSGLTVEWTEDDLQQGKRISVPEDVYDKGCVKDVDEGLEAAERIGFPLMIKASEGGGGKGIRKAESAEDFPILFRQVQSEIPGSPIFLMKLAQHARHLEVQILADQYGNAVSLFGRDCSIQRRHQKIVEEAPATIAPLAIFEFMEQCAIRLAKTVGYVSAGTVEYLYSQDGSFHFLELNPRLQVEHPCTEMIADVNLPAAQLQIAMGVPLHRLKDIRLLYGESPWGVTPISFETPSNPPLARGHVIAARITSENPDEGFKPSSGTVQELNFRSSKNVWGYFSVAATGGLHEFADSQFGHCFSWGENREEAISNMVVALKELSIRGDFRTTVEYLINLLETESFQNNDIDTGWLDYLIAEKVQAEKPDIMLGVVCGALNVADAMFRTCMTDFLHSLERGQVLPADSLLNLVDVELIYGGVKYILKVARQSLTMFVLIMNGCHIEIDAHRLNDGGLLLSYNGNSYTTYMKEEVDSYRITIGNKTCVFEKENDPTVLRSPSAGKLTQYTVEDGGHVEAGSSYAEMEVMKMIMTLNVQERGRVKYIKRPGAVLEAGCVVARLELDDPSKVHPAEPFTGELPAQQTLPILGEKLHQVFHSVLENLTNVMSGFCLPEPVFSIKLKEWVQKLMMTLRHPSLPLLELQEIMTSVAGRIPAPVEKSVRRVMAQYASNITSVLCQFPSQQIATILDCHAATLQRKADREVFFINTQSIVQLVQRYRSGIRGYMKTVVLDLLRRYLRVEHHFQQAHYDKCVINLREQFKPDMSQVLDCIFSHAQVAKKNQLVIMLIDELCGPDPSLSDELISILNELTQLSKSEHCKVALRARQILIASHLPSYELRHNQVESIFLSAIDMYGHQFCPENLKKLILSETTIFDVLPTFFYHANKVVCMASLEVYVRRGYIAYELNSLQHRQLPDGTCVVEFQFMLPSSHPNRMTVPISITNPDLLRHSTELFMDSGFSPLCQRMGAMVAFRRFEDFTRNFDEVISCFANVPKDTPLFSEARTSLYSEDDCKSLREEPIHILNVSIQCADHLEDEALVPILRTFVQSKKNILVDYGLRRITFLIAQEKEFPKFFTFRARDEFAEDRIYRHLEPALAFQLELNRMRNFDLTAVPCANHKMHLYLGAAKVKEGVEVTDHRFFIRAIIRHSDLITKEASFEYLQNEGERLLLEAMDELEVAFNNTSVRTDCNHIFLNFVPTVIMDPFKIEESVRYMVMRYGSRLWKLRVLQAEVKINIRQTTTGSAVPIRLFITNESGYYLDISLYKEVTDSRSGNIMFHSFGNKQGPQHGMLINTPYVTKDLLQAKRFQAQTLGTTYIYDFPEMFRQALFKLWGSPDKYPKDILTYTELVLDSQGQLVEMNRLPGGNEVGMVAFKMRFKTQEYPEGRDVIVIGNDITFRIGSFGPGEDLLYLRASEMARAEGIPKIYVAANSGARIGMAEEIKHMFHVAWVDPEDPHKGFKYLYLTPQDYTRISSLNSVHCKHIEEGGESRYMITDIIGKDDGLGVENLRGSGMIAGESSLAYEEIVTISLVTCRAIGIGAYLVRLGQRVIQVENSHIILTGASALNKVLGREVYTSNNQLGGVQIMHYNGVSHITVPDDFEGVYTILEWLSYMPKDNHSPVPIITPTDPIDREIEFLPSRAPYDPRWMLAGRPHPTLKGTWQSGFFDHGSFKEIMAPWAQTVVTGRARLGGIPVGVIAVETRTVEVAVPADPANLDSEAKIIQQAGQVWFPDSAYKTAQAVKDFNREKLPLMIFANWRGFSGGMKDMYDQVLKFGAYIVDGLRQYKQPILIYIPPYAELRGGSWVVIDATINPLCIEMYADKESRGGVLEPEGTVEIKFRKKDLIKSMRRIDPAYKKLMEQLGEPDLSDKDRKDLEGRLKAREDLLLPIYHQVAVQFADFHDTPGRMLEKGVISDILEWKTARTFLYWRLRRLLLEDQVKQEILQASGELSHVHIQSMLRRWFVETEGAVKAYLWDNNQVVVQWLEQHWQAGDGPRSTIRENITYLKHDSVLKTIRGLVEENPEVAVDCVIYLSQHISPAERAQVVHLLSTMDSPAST
inactive: [1] -0.006 | volasertib -0.468 | [2] 0.083 | epoxomicin -0.1 | [3] -0.194 | [4] 0.086 | [5] 0.061 | rosiglitazone 0.167 | [6] 0.308 | [7] 0.104 | saracatinib -0.166 | sotrastaurin -0.383 | alvocidib 0.033 | Tubastatin A 0.087 | [8] -0.083 | defactinib 0.016 | rucaparib 0.291 | [9] 0.228 | encorafenib 0.089 | [10] -0.137

ACTR1B (UniProt P42025)
active: [4] -0.581
inactive: [1] 0.081 | volasertib 0.048 | [2] 0.01 | epoxomicin -0.008 | [3] -0.014 | [5] 0.021 | rosiglitazone -0.033 | [6] -0.089 | [7] 0.306 | saracatinib 0.012 | sotrastaurin -0.025 | alvocidib -0.058 | Tubastatin A -0.004 | [8] 0 | defactinib -0.005 | rucaparib -0.037 | [9] -0.012 | encorafenib -0.048 | [10] -0.075

ACAP2 (UniProt Q15057)
Sequence of UniProt Q15057 (Q15057 whole entry, looked up): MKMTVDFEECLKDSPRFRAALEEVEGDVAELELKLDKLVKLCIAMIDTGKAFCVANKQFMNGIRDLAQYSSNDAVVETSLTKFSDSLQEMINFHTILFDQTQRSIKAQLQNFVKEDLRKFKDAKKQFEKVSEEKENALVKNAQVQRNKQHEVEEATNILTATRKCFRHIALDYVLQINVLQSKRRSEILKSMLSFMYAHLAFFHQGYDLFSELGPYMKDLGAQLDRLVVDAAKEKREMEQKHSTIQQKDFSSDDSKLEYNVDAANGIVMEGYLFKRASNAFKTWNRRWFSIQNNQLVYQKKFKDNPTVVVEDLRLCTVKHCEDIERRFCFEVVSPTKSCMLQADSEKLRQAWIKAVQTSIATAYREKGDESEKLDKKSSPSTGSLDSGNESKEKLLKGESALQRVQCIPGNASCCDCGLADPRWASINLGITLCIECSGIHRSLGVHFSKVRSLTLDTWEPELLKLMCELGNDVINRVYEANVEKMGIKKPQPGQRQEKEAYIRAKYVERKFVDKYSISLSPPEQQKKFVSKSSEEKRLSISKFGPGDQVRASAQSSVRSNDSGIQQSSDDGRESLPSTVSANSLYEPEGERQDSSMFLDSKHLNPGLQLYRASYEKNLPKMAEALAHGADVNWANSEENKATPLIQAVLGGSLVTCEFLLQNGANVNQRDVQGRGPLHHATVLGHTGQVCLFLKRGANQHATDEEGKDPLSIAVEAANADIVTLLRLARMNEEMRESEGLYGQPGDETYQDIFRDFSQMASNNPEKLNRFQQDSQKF
inactive: [1] -0.034 | volasertib -0.192 | [2] 0.066 | epoxomicin -0.002 | [3] -0.007 | [4] -0.015 | [5] 0.065 | rosiglitazone 0.023 | [6] -0.004 | [7] 0.063 | saracatinib -0.02 | sotrastaurin -0.029 | alvocidib -0.068 | Tubastatin A 0.001 | [8] 0.031 | defactinib -0.032 | rucaparib -0.016 | [9] -0.04 | encorafenib 0.062 | [10] -0.026

BTBD6 (UniProt Q96KE9)
inactive: [1] 0.017 | volasertib 0.001 | [2] -0.033 | epoxomicin -0.059 | [3] -0.163 | [4] -0.356 | [5] 0.066 | rosiglitazone 0 | [6] -0.112 | [7] -0.021 | saracatinib -0.031 | sotrastaurin 0.021 | alvocidib -0.143 | Tubastatin A 0.211 | [8] -0.141 | defactinib -0.131 | rucaparib 0.327 | [9] 0.082 | encorafenib -0.101 | [10] -0.009

APOB (UniProt P04114)
inactive: [1] -0.235 | volasertib -0.104 | [2] -0.227 | epoxomicin -0.056 | [3] 0.004 | [4] 0.048 | [5] 0.014 | rosiglitazone 0.02 | [6] 0.116 | [7] -0.354 | saracatinib -0.139 | sotrastaurin -0.17 | alvocidib -0.014 | Tubastatin A -0.021 | [8] 0.012 | defactinib 0.05 | rucaparib -0.197 | [9] -0.364 | encorafenib 0.04 | [10] -0.005

BUB1B isoform 3 (UniProt O60566)
inactive: [1] -0.127 | [2] 0.056 | epoxomicin 0.02 | [3] -0.055 | [4] 0.043 | [5] 0.065 | rosiglitazone 0.089 | [6] 0.013 | [7] -0.078 | saracatinib -0.071 | sotrastaurin -0.113 | alvocidib -0.074 | Tubastatin A 0.031 | [8] 0.042 | defactinib -0.076 | rucaparib 0.006 | [9] -0.031 | encorafenib 0.097 | [10] -0.029
active: volasertib -0.66

ARL2BP (UniProt Q9Y2Y0)
Sequence of UniProt Q9Y2Y0 (Q9Y2Y0 whole entry, looked up): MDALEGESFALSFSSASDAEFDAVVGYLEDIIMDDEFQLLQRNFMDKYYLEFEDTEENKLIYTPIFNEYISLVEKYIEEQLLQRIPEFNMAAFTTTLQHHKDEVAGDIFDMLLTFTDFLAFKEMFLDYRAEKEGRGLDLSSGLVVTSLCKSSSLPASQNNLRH
active: volasertib -0.682
inactive: [1] -0.222 | [2] 0.023 | epoxomicin -0.008 | [3] -0.022 | [4] -0.048 | [5] 0.032 | rosiglitazone 0.019 | [6] -0.062 | [7] -0.183 | saracatinib 0.093 | sotrastaurin -0.047 | alvocidib -0.021 | Tubastatin A 0.082 | [8] 0.002 | defactinib -0.153 | rucaparib 0.055 | [9] 0.147 | encorafenib -0.12 | [10] -0.055

BZW1 isoform 3 (UniProt Q7L1Q6)
active: volasertib -0.82
inactive: [1] -0.273 | [2] 0.114 | epoxomicin 0.019 | [3] -0.128 | [4] -0.041 | [5] 0.104 | rosiglitazone 0.063 | [6] 0.068 | [7] -0.33 | saracatinib -0.083 | sotrastaurin -0.207 | alvocidib -0.098 | Tubastatin A 0.047 | [8] -0.054 | defactinib -0.141 | rucaparib 0.128 | [9] 0.027 | encorafenib 0.158 | [10] -0.1

ARFIP1 (UniProt P53367)
active: [8] -0.351
inactive: [1] -0.008 | volasertib -0.184 | [2] 0.113 | epoxomicin -0.003 | [3] -0.101 | [4] 0.083 | [5] -0.011 | rosiglitazone 0.856 | [6] -0.053 | [7] -0.421 | saracatinib 0.043 | sotrastaurin -0.037 | alvocidib -0.031 | Tubastatin A 0.047 | defactinib -0.08 | rucaparib -0.086 | [9] 0.075 | encorafenib -0.01 | [10] 0.163

ARL6IP4 (UniProt Q66PJ3)
inactive: [1] 0.008 | volasertib -0.009 | [2] -0.023 | epoxomicin 0.014 | [3] 0.015 | [4] -0.025 | [5] 0.001 | rosiglitazone 0.017 | [6] -0.065 | [7] 0.01 | saracatinib -0.026 | sotrastaurin 0.023 | alvocidib -0.024 | Tubastatin A -0.024 | [8] -0.05 | defactinib -0.038 | rucaparib 0.01 | [9] -0.002 | encorafenib -0.059 | [10] 0.016

ATP12A isoform 2 (UniProt P54707)
Sequence of UniProt P54707 (P54707 whole entry, looked up): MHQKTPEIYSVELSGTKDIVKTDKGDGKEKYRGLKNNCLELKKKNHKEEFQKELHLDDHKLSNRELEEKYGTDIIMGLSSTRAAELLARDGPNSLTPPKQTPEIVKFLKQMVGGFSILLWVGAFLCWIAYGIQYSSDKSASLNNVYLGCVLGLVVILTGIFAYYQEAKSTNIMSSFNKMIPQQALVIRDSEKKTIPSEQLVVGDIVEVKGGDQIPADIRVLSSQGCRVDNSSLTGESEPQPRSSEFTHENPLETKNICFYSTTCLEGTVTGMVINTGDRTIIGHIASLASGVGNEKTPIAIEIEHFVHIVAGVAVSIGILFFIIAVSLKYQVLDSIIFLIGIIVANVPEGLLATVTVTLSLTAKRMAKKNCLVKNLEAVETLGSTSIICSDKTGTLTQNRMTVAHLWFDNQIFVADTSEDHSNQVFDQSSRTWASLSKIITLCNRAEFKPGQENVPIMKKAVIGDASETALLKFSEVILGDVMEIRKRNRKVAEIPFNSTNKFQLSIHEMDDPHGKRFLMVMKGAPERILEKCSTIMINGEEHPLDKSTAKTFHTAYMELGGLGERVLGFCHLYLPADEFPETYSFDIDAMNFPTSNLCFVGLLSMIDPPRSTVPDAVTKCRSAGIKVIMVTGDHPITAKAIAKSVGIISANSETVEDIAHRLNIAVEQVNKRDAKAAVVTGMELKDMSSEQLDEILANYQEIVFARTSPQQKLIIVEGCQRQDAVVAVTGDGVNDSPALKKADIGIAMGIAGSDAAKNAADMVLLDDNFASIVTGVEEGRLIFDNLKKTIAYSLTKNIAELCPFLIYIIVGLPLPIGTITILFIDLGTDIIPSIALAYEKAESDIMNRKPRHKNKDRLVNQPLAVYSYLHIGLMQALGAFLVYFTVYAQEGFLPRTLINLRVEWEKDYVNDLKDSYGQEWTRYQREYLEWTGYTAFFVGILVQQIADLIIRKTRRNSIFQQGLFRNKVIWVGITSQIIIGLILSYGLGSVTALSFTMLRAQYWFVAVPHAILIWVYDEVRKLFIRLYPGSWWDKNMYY
active: [7] 0.242
inactive: [1] 0.081 | volasertib 0 | [2] -0.029 | epoxomicin 0.013 | [3] 0.04 | [4] -0.031 | [5] -0.047 | rosiglitazone 0.015 | [6] -0.085 | saracatinib 0.011 | sotrastaurin 0.031 | alvocidib -0.026 | Tubastatin A -0.019 | [8] 0.002 | defactinib -0.072 | rucaparib -0.027 | [9] 0.023 | encorafenib -0.015 | [10] -0.005
